# FAS TE block: FAS thioesterase domain inhibitors, primary screen, biochemical, fluorescence intensity, uHTS; recombinant FAS-TE, OMFH fluorogenic substrate, fluorescence endpoint; inhibition, % at 15 µM; Fatty acid synthase (Homo sapiens), P49327; 0.67% of 360,000 active;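 active = compounds whose normalised, plate-corrected inhibition of enzyme fluorescence in the single-dose primary screen is 50% or more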;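 also: 0% = DMSO with enzyme and 100% = substrate without enzyme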
# rCAG binder: binders of r(CAG) RNA repeats, primary screen, biochemical, fluorescence; r(CAG) RNA repeat, TO-PRO-1 dye displacement fluorescence; inhibition, % at 3 µM; 1.3% of 370,000 active;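 active = inhibition above the plate cutoff, the mean of all test compounds on that plate plus 3 SD, cut at about 35% in these data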;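 also: 0% = DMSO alone and 100% = 100 µM mitoxantrone as full dye displacement; higher means more dye released from RNA so lower well fluorescence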
# NadD inh: inhibitors of S. aureus NadD, primary screen, biochemical, colorimetric, uHTS | Nicotinate-nucleotide adenylyltransferase NadD (Staphylococcus aureus N315) | purified NadD enzyme, colorimetric absorbance read-out | inhibition, % at 20 µM | 0.78% of 360,000 active | AID 602399, 2012; in the data active = inhibition above about 26%
# NR3A LBD binder: binders of NR3A ligand-binding domain, primary screen, biophysical, differential scanning fluorimetry, uHTS; NR3A LBD differential scanning fluorimetry, Tm shift; 0% = protein alone, 100% = glycine-bound protein; 2.5% of 340,000 active; Tm shift relative to glycine control, % at 25 µM; AID 1259313, 2017; Glutamate receptor ionotropic, NMDA 3A (GRIN3A) ligand-binding domain;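 active = melting temperature shift of at least 10% of the positive control shift, at one fixed dose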
# rCAG bind conf: small molecules binding CAG repeat RNA – biochemical, fluorescence, confirmation. inhibition, % at 3 µM. 70% of 4,300 active. shares compounds with rCAG binder. r(CAG) RNA repeat, TO-PRO-1 dye displacement fluorescence;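 active = inhibition above a per-plate cutoff, the mean inhibition of sample wells plus 3 SD, cut at about 35% in these data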;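 also: loss of TO-PRO-1 fluorescence as compound displaces dye from 1x1 AA loop RNA; 0% = DMSO only wells and 100% = 100 µM mitoxantrone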
# DNA CAG counter: displacement of TO-PRO-1 from CAG DNA duplex, counter-screen for rCAG RNA repeat binder project, biochemical, fluorescence, TO-PRO-1 dye, d(CAG) DNA oligo; shares compounds with rCAG binder; d(CAG) DNA oligo TO-PRO-1 dye displacement; inhibition, % at 3 µM; 94% of 4,300 active; AID 652068, 2013;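 active = inhibition above its plate's cutoff, the mean test-well inhibition plus 3 SD, cut at about 4.8% in these data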;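 also: 0% = DNA dye mix with DMSO and 100% = 100 µM mitoxantrone; hits displace the dye from DNA and so lower well fluorescence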
# DNA CAG DR: inhibitors of DNA CAG/GTC TO-PRO-1 complex, dose response, counter-screen for rCAG RNA repeat binder project, biochemical, fluorescence, TO-PRO-1 dye. AID 686960, 2013. IC50, µM. 20% of 250 active. DNA CAG/GTC duplex TO-PRO-1 dye displacement fluorescence. shares compounds with rCAG binder; in the data active = IC50 below about 10 µM
# Starred values were filed as active, the others as inactive; / = no result shown. Sampled rows, rich in hits. Any-hit rate of the full collection: about 4.3%.
SMILES,FAS TE block,rCAG binder,NadD inh,NR3A LBD binder,rCAG bind conf,DNA CAG counter,others
CC(C)CC(C(=O)Nc1cccc(O)c1)N1C(=O)c2ccccc2C1=O (configuration not stated),3.0,3.7,-3.1,5.0,/,/,
CCOc1ccc(-n2c(=S)sc3c(=O)n(-c4ccccc4)c(SCC(=O)O)nc32)cc1,-3.3,39.3*,-2.5,-1.1,26.1,5.7*,
Cc1ccc(CN2[C@@H](Cc3ccccc3)C(=O)CS2(=O)=O)cc1,-2.3,40.7*,3.3,-6.7,21.2,9.1*,
Nc1c(Br)cc(Br)c2c1C(=O)c1c(cccc1S(=O)(=O)O)C2=O,4.8,42.8*,-1.2,-2.4,47.5*,12.9*,
Cc1ccc2cc(C(c3nnnn3C3CCCC3)N(Cc3cccnc3)Cc3ccco3)c(=O)[nH]c2c1 (configuration not stated),3.2,4.6,9.4,-3.1,/,/,
C=CCn1c(COc2ccccc2)nnc1SCC(=O)Nc1ccc(Oc2ccccc2)cc1,/,5.4,/,/,/,/,
CCN(CC)C(=O)CC[C@@H]1CC[C@]2(CCCN(Cc3ccccc3)C2)O1,/,1.6,/,/,/,/,
CN(c1ccc(O)cc1)c1nc(O)c(C2=c3ccccc3=NC2=O)s1,1.3,48.6*,6.0,-7.6,17.8,9.2*,
CCCCNC(=O)C[C@@H]1C[C@]2(C(=O)OCC)CCC3=C2N(CCC3)C1=O,/,-1.8,/,/,/,/,
CC1(C(=O)NS(=O)(=O)c2ccc(Cl)cc2)CCN1C(=O)C1(c2ccc(Cl)cc2)CC1 (configuration not stated),-3.5,45.5*,-5.3,/,39.3*,8.7*,
Cc1ccc(S(=O)(=O)N2CCCC(C(=O)NCCN3CCC(Cc4ccccc4)CC3)C2)cc1 (configuration not stated),/,1.7,/,/,/,/,
COc1cccc(/C=C/c2ccc3cccc(O)c3n2)c1,15.7,8.9,5.0,8.3,/,/,
Cc1ccc(S(=O)(=O)N(C)c2ccc(OCC(=O)Nc3cc(C(=O)O)ccc3Cl)cc2)cc1,/,61.4*,/,1.2,56.6*,20.4*,
CCOc1cccc(C=NNc2ccc(S(=O)(=O)Nc3ccccc3C(=O)O)cc2[N+](=O)[O-])c1O,5.7,76.0*,8.4,16.7*,86.3*,53.6*,
Oc1nc(Nc2ccc(F)cc2)sc1/C=C1\C=Nc2ccccc21,1.3,47.9*,8.9,34.3*,25.0,14.3*,
CC(C)c1[nH]nc2c1C(c1ccccc1)NC2=O (configuration not stated),/,0.6,/,/,/,/,
O=C(CCN1C(=O)S/C(=C/c2ccc(F)cc2)C1=O)Nc1ccc(O)c(C(=O)O)c1,7.7,51.0*,-2.3,-4.8,36.0*,9.1*,
c1ccc(OCc2nnc(SCc3nc4ccccc4[nH]3)n2-c2ccccc2)cc1,/,2.2,/,/,/,/,
Cc1onc(-c2ccccc2)c1C(=O)NC(=S)NNC(=O)c1cc(-c2ccc(F)cc2)n[nH]1,0.0,67.8*,18.3,9.6,71.3*,30.9*,DNA CAG DR=>29.9
CC(C)(C)c1ccc(S(=O)(=O)NC(=O)C2(C)CCN2C(=O)C2(c3ccc(Cl)cc3)CC2)cc1 (configuration not stated),-4.7,70.5*,9.1,/,59.4*,20.5*,
COc1cc(/C=C2/S/C(=N/S(=O)(=O)Cc3ccccc3)NC2=O)c([N+](=O)[O-])cc1OC,4.6,72.7*,1.1,-7.3,67.0*,28.7*,
Cc1cc(C(C#N)c2ccccc2)n2ncnc2n1 (configuration not stated),-4.6,4.1,2.4,3.1,/,/,

# From PubChem
